Test results as given in PubChem BioAssay (NCATS).
Where “and” joins values, the source holds several entries; their conditions need not be identical. Identical values can stand only once. Results filed as inconclusive are left out. Values without a mark were called inactive. Calls of active or inactive are those of the source. Calls follow the shape of the dose curve; as a rule, active = well fitted curve in the direction sought with a large enough effect; inconclusive = small, poorly fitted or top-dose-only effect, or another doubt; inactive = no such curve, though single readings can be large; an effect the other way counts as inactive or inconclusive.

Test: Viability qHTS for spleen associated tyrosine kinase inhibitor (SYKi) drug resistant MV4-11 cells (AID 1963824); also: nearly all actives have a fitted effect of over 35% in size
Conditions: SYKi-resistant MV4-11 viability, CellTiter-Glo, 72 h; series mostly up to 45 µM
Method in brief: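 SYK-inhibitor-resistant MV4-11 AML cells were seeded at 500 per well onto compound and cultured 72 hours (37 °C, 5% CO2). CellTiter-Glo was then added, and after 10 min at room temperature, luminescence gave viability.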
Potency is read from the fitted curve at half-maximal effect.

Row | Structure (SMILES) | Potency | viability, % of control
1 | COc1cc(O)c2c(=O)c(O)c(-c3ccc(O)c(O)c3)oc2c1 | 8.2 µM (active) | 
2 | CC1(C)CC[C@]2(C(=O)O[C@@H]3O[C@H](CO[C@@H]4O[C@H](CO[C@@H]5O[C@H](CO)[C@H](O)[C@H](O)[C@H]5O)[C@@H](O)[C@H](O)[C@H]4O)[C@@H](O)[C@H](O[C@@H]4O[C@H](CO)[C@@H](O)[C@H](O)[C@H]4O)[C@H]3O)[C@H](O)C[C@]3(C)C(=CCC4[C@@]5(C)CC[C@H](O[C@@H]6OC[C@@H](O)[C@H](O)[C@H]6O)[C@@](C)(C(=O)O)C5CC[C@]43C)[C@@H]2C1 (stereo partly drawn) |  | 90.5% [at 9.25 µM]
3 | COC(=O)C1C(c2ccc(O)cc2)C(C(=O)OC)C1c1ccc(O)cc1 (stereo not drawn) | 10.1 µM (active) | 
4 | Cc1nc(Nc2cnn(C3CCNCC3)c2)nc2c1N(C)C(=O)c1cc3ccccc3cc1N2C | 6.51 µM (active) | 
5 | Cc1ccc(NC(=O)c2ccc(CN3CCNCC3)cc2)cc1Nc1nccc(-c2cccnc2)n1 | 9.2 µM (active) and 16.6 µM (active) | 
6 | O=C(/C=C/c1nc2ccccc2[nH]1)c1c(-c2ccccc2)c2cc(Cl)ccc2[nH]c1=O | 0.291 µM (active) | 

Test: Cellular viability qHTS for adrenocortical cancer (ACC) cell line NCI-H295R (AID 1963990); also: nearly all actives have a fitted effect of over 60% in size;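 as to activity change, negative = viability loss: 0% = DMSO only wells and -100% = full killing with cytotoxic reference compound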
Conditions: CellTiter-Glo ATP luminescence, 48 h; series mostly up to 46.1 µM
Method in brief: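 Readout: CellTiter-Glo luminescence, 20 min RT. Exposure: 48 h, 37C/5% CO2. Cells: NCI-H295R, ITS-DMEM serum-free. Range: up to 46 uM. Analysis: 4PL fit, IC50 plus efficacy.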

Row | Structure (SMILES) | Potency | activity change, negative = viability loss
7 | CC(N)C(=O)OC(C)(C)Cc1ccc(Cl)cc1 (stereo not drawn) | inactive | 
8 | O=C1OC2(c3ccccc31)c1cc(I)c(O)c(I)c1Oc1c2cc(I)c(O)c1I | inactive | 
9 | COC[C@@H](c1ccc(C(F)(F)F)cc1)N1CCN(C2(C)CCN(C(=O)c3c(C)ncnc3C)CC2)C[C@@H]1C | inactive | 
10 | N#C/C(=C\c1ccc(O)c(O)c1)C(=O)NCc1ccccc1 | inactive | 
11 | C[C@]12CCC3=C4CCC(=O)C=C4CC[C@H]3[C@@H]1CC[C@@]2(O)CC#N | inactive | 
12 | CCOC(=O)N1CCN(/[N+]([O-])=N/Oc2ccc([N+](=O)[O-])cc2[N+](=O)[O-])CC1 | 22.4 µM (active) | 
13 | Cc1ccc(O)c(-n2nc3ccccc3n2)c1 | inactive | 
14 | O=C(O)C1(C(=O)O)CCC1.[NH2-].[NH2-].[Pt+2] | inactive | 
15 | CC1=C(/C=C/C(C)=C/C=C/C(C)=C/C=C/C=C(C)/C=C/C=C(C)/C=C/C2=C(C)CCCC2(C)C)C(C)(C)CCC1 | inactive | 
16 | COC1(c2sc3c(N4CCOCC4)nc(-c4cnc(N)nc4)nc3c2C)COC1 | 0.501 µM (active) | 
17 | CC(C)(C)NCC(O)c1cc(O)cc(O)c1 (stereo not drawn) | 25.9 µM (active) | 
18 | CN1CCN(c2ccc(-c3cccc(CN4CCOCC4)c3)cc2NC(=O)c2c[nH]c(=O)cc2C(F)(F)F)CC1 | inactive | 
19 | CSc1ccc(/C=C2/C(C)=C(CC(=O)O)c3cc(F)ccc32)cc1 | 25.9 µM (active) | 
20 | C[N+](C)(CCOc1ccccc1)Cc1cccs1 | inactive | 
21 | Cc1c(-c2ccc(-c3ccccc3F)cc2)nc2ccc(F)cc2c1C(=O)O | inactive | 
22 | O=C(O)c1ccc(-n2nc(-c3ccccc3O)nc2-c2ccccc2O)cc1 | 31.6 µM (active) | 
23 | Cc1cc(O)cc2c1[C@]1(C)CC[C@H]3C(C)(C)CCC[C@]3(C)[C@H]1C2 |  | -10.2% [at 3.81 µM]
